The subject of this test is THRa:RXRa (NR concentration 90 nM, RXRa partner concentration 90 nM). Kind of test: PBM binding z-score (relative to random genomic background probes); higher = stronger binding; sequences stand for … in GC…GCGATTGACAGCGTAGAATGAAGG
The procedure, abridged: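 Antibodies against each partner of ligand-free nuclear receptor dimers (one per run) detected binding on custom Agilent 4×180K protein-binding microarrays after 1 h incubation. The double-stranded probes had 34-nt variable regions carrying direct-repeat seeds, single-nucleotide variants, half-site ablations and random human genomic background sequences. Binding z-scores, from regression-normalized fluorescence, use the random background probes as reference.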
As for CTCGAAAGGTCGGTTGAGGTGAGAATACGGATAA, the PBM binding z-score worked out at 4.84.

Regarding TCTGCTAGGTCAGCTGGTCAGCTAACGAGCTGCC, the PBM binding z-score worked out at 1.8.

Regarding GCTTGTAGATCATGGTTAAGAAAGACTAAGCTAA, the PBM binding z-score was -0.389.

For TCTGCTAGGTCAGTTTGTCAGCTAACGAGCTGCC, the PBM binding z-score was determined as 0.996.

TCATATAGGTAAATGCTAGTTGAAAGTCCGATCT registered a PBM binding z-score of 0.27.

On to TCTCGGAGGACACGTAAGGTCAGAGCTCGACATC, for which the PBM binding z-score came out at 4.72.

In the case of ATGTCTAGGTAAAGATAGTTCAGTGAATGCAAAT, the PBM binding z-score stood at 0.506.

For the sequence TATACAGGGTCAAAGTCCAGAGTACGAATGTCGA, the PBM binding z-score was 3.65.

The sequence GGAACCAGGGCAAGTTGATAGCAGAGTTTGATGG gave a PBM binding z-score of 1.

CCTAGCAGGCCAGGGTCACTGAAGCATTTCGCTT came in with a PBM binding z-score of 3.07.

In the case of CGTCCAAGGTCAATGCTAGGACAGTGAAAGCATT, the PBM binding z-score is 4.3.

In the case of CCTACTGGGCCATTCATAGGTCATTGATCATATG, the PBM binding z-score was found to be 1.6.

Sequence CGAACTAGGTGATCCAGGACAGTGAATACATTGA yielded a PBM binding z-score of 1.38.

For the sequence ACTAGCAGGTCAAGTTTGGGTCACTCAAACAAAG, the PBM binding z-score stood at 4.38.

TCTCGTAGATCAAGCAGGTTAAGAAAGCCTGAGT registered a PBM binding z-score of 0.103.

GCTGCTAGGTCAGTTTGGTCAGCTAACGGGTACG showed a PBM binding z-score of 1.36.

Consider CCTACTGGGCCATCAGATCATTGATATCAACGTT, for which the PBM binding z-score is -0.114.

Consider CCGAGTGGGGCAGAAAGGTTACCATACCATCCGG, for which the PBM binding z-score was found to be 0.899.

The sequence AGTCAAAGTTCACTAGGTAACCTAAGATTCAGCT registered a PBM binding z-score of 2.46.

For the sequence TCTAGCAGGCCCGAGGGTCACTCAAGAGGTACGG, the PBM binding z-score stood at 1.67.

As for TCGACTAGGTTACCAATGGGGCATTCAGCTTTCT, the PBM binding z-score stood at 0.557.

Consider GCGACTGGGGCATCAGCAGGTTAGCATAACTTAA, for which the PBM binding z-score stood at 0.204.

The values are drawn from the supplement of paper PMC6555819.
